Compounds without any hit were thinned out: in the full panel of roughly 83,000, 20% have a hit.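 Compound tested at a single concentration for 48 hours in 96-well plates; a percent growth value below 10 was scored as active.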 Active and inactive are the calls of the source.
Legend:
Assay in all cases: NCI-60 one-dose screen, 48 h (100 = growth as untreated, 0 = no growth, -100 = all killed)
Conditions in all cases: 10 µM unless noted
BT-549 breast = tested on: BT-549 breast
SW-620 colon = tested on: SW-620 colon
MCF7 breast = tested on: MCF7 breast
HCT-116 colon = tested on: HCT-116 colon
HCC-2998 colon = tested on: HCC-2998 colon
KM12 colon = tested on: KM12 colon
MDA-MB-435 melanoma = tested on: MDA-MB-435 melanoma

Compound | growth (BT-549 breast) | growth (SW-620 colon) | growth (MCF7 breast) | growth (HCT-116 colon) | growth (HCC-2998 colon) | growth (KM12 colon) | growth (MDA-MB-435 melanoma)
Cc1cc2c(cc1C)Nc1sc(NC(=O)CN3CCN(C)CC3)nc1C(=O)N2 | 109% (inactive) | 116% (inactive) | 97.5% (inactive) | 101% (inactive) | 101% (inactive) | 102% (inactive) | 
O=C(NCCCO)c1cc(Cl)ccc1O | 19.2% (inactive) | 23.1% (inactive) | 18.9% (inactive) | 10.9% (inactive) | 21.4% (inactive) | 14.5% (inactive) | 
COc1ccc(C2CC(c3ccc(OC)c(OC)c3)=NN2C(=O)c2cc(OC)c(OC)c(OC)c2)cc1 (stereo not drawn) | 27.6% (inactive) | 20.9% (inactive) | 27.6% (inactive) | 20.6% (inactive) | 61.1% (inactive) | 16.2% (inactive) | 
O=C(Nc1ccc(Nc2ccncc2)cc1)c1ccc(Nc2ccnc3ccc([N+](=O)[O-])cc23)cc1[N+](=O)[O-] | 38.8% (inactive) |  | 50.8% (inactive) | 54.4% (inactive) | 104% (inactive) | 2.06% (active) | 
CN(C)c1nc(-c2ccco2)n2nc(-c3ccco3)cc2n1 | 94.3% (inactive) | 93.4% (inactive) | 28.3% (inactive) | 91.6% (inactive) | 88.5% (inactive) | 61.3% (inactive) | 
CC(C)(C)c1cc(O)c(O)c(C(C)(C)C)c1 | 61.2% (inactive) | 19.3% (inactive) | 36.3% (inactive) | 15.8% (inactive) | 59.5% (inactive) | 48.1% (inactive) | 
CCOc1cc(-c2ccc[nH]2)[nH]c1/C=C1\N=C(C)C(C(=O)OC)=C1C |  | -72.9% (active) | -91.3% (active) | -60.2% (active) | -87% (active) | -85.3% (active) | -70.8% (active)
COc1ccc(OC)c(NC(=O)c2cc3oc4ccccc4c3cc2O)c1 | 89.1% (inactive) | 104% (inactive) | 83.3% (inactive) | 106% (inactive) |  | 99.5% (inactive) | 
COc1cc(Oc2cc(-c3cccnc3)ccc2NC(=O)Nc2ccc(F)cc2F)cc(OC)c1OC | 103% (inactive) | 104% (inactive) | 94.2% (inactive) | 97.8% (inactive) | 106% (inactive) | 108% (inactive) | 
COc1ccc(/C=N\Nc2ccc([N+](=O)[O-])cn2)cc1OC |  | 61.5% (inactive) | 74.7% (inactive) | 17.1% (inactive) | 99.7% (inactive) | 44.1% (inactive) | 72.9% (inactive)
O=C(OCCBr)c1ccc(Cl)c([N+](=O)[O-])c1 | 107% (inactive) | 103% (inactive) | 44.7% (inactive) | 92.4% (inactive) | 42.9% (inactive) | 63.1% (inactive) | 
C=C(C)[C@@H]1C[C@H](O)Cc2cc(Cl)cc(Cl)c2N1 | 105% (inactive) | 105% (inactive) | 103% (inactive) | 99.5% (inactive) | 105% (inactive) | 107% (inactive) | 
CCCCCCOc1ccc(/C=N/NC(N)=S)cc1 | -5% (active) | 23.3% (inactive) | 56.6% (inactive) | 33.6% (inactive) | 72.1% (inactive) | 48.9% (inactive) | 
CC(C)(C)c1ccc(S(=O)(=O)O)s1 |  | 108% (inactive) | 98% (inactive) | 107% (inactive) | 112% (inactive) | 112% (inactive) | 102% (inactive)
O=C1Nc2ccc(F)cc2/C1=C/c1nc(-c2ccc(F)cc2)n2ccccc12 |  | 80.1% (inactive) | 85.6% (inactive) | 91.1% (inactive) | 108% (inactive) | 87.6% (inactive) | 85% (inactive)
Cc1ccc(NC(=O)COC(=O)c2ccc(S(=O)(=O)N3CCCCCC3)cc2)cc1 |  | 107% (inactive) | 102% (inactive) | 103% (inactive) | 91.5% (inactive) | 97.7% (inactive) | 107% (inactive)
C=C(C[C@](O)(C(=O)/C=C/c1ccc(Cl)cc1)C(=O)OC)c1ccccc1 |  | 30.3% (inactive) | 5.85% (active) | 34.9% (inactive) | 41.9% (inactive) | 15.3% (inactive) | 66.5% (inactive)
Cc1cc(C)n(C(=O)c2nn(-c3ccc(Cl)cc3)cc2O)n1 |  | 81.4% (inactive) | 81% (inactive) | 8.59% (active) | 82.8% (inactive) | 36.3% (inactive) | 32.1% (inactive)
CNc1ccc(CSc2ccc(Cl)cc2)cc1 |  | 109% (inactive) | 96.2% (inactive) | 91.3% (inactive) | 118% (inactive) | 111% (inactive) | 87.3% (inactive)
CCCCC1Nc2nc(SC)n(C)c(=O)c2CN(Cc2ccccc2)C1=O (stereo not drawn) |  | 107% (inactive) | 100% (inactive) | 97.3% (inactive) | 94.3% (inactive) | 105% (inactive) | 99.4% (inactive)
COc1ccc(-n2nnc(C(=O)O)c2-c2cc(OC)c(OC)c(OC)c2)cc1 |  | 104% (inactive) | 102% (inactive) | 100% (inactive) | 99.1% (inactive) | 105% (inactive) | 121% (inactive)
COc1c(O)cc2oc3cc(O)c(CC=C(C)C)c(O)c3c(=O)c2c1C/C=C(\C)CCC=C(C)C |  | 41.5% (inactive) | 21.9% (inactive) | -29.6% (active) | -0.115% (active) | 25% (inactive) | 78.4% (inactive)
COc1ccc(C2=NN(C(C)=O)C(c3cc(OC)c(OC)c(OC)c3)C2)cc1 (stereo not drawn) |  | 98% (inactive) | 89.8% (inactive) | 103% (inactive) | 94.9% (inactive) | 60.5% (inactive) | 34.1% (inactive)

Compound | growth (BT-549 breast) | growth (SW-620 colon) | growth (MCF7 breast) | growth (HCT-116 colon) | growth (HCC-2998 colon) | growth (KM12 colon) | growth (MDA-MB-435 melanoma)
COc1ccc2[nH]c(-c3ccccc3)cc2c1 |  | 102% (inactive) | 95% (inactive) | 100% (inactive) | 118% (inactive) | 99.3% (inactive) | 100% (inactive)
CC(=O)c1ccc2c3c(n(C)c2c1)CCCC3 |  | 110% (inactive) | 95.9% (inactive) | 99.1% (inactive) | 93.7% (inactive) | 112% (inactive) | 97.8% (inactive)
COc1ccc2nc(NC(=O)c3cc(-c4ccc(F)cc4)n4nc(-c5ccccc5)cc4n3)sc2c1 |  | 94.7% (inactive) | 86.8% (inactive) | 61.5% (inactive) | 98.6% (inactive) | 74.1% (inactive) | 96.2% (inactive)
C[n+]1ccc(Nc2ccc(NC(=O)c3ccc(Nc4cc[n+](C)c5ccc(N)cc45)cc3)cc2)cc1 |  | 105% (inactive) | 96.2% (inactive) | 95% (inactive) | -27.7% (active) | 109% (inactive) | 88.7% (inactive)
CCCOc1ccc2c(c1)CC[C@@H]1[C@@H]2CC[C@@]2(C)[C@H]1CC[C@]2(C)O |  | 53.8% (inactive) | 101% (inactive) | 83.9% (inactive) | 74.7% (inactive) | 35.6% (inactive) | 84.3% (inactive)
CCCCCCC(C)(O)c1ccccc1 (stereo not drawn) |  | 107% (inactive) | 97.4% (inactive) | 109% (inactive) | 102% (inactive) | 107% (inactive) | 106% (inactive)
O=C(c1nn(-c2ccc(Cl)cc2)cc1O)n1nc(C(F)(F)F)cc1-c1ccccc1 |  | 39.6% (inactive) | 44% (inactive) | 8.39% (active) | 43.2% (inactive) | 50.8% (inactive) | 48.1% (inactive)
C=CCOc1ccc2c(c1)CC[C@@H]1[C@@H]2CC[C@@]2(C)[C@H]1CC[C@]2(C)O |  | 64.3% (inactive) | 117% (inactive) | 94.4% (inactive) | 94.8% (inactive) | 58.2% (inactive) | 86.9% (inactive)
CC(C)C(=O)Cc1cnccn1 |  | 102% (inactive) | 103% (inactive) | 109% (inactive) | 104% (inactive) | 112% (inactive) | 101% (inactive)
COc1ccc(Cn2cc3c(c2-c2ccccc2)CCc2cncnc2-3)cc1 |  | 27.5% (inactive) | 39.4% (inactive) | 27.2% (inactive) | 53.1% (inactive) | 26.6% (inactive) | 0.92% (active)
O=C1NCC(Nc2ccc(Br)cc2Cl)C(=O)N1 (stereo not drawn) |  | 100% (inactive) | 103% (inactive) | 102% (inactive) | 116% (inactive) | 108% (inactive) | 111% (inactive)
COc1ccc2c(c1)C(=O)/C(=C/c1ccc([N+](=O)[O-])s1)O2 |  | -69.7% (active) | 3% (active) | -0.508% (active) | -6.91% (active) | -19.3% (active) | -70.4% (active)
CCN(CC)CCCCNc1c2ccccc2[n+](C)c2c1[nH]c1ccccc12 |  | -7.04% (active) | -7.18% (active) | 0.472% (active) | -56.4% (active) | -12.9% (active) | -77.1% (active)
O=c1ccn(C2CCCO2)c(=O)[nH]1 (stereo not drawn) |  | 102% (inactive) | 99.4% (inactive) | 97.2% (inactive) | 104% (inactive) | 108% (inactive) | 103% (inactive)
Oc1[nH]c2ccc(Cl)cc2c1/C=c1/ccc2c(c1)N=C(c1ccc(C(F)(F)F)cc1)N=2 |  | 84.3% (inactive) | 27.6% (inactive) | 50.1% (inactive) | 61.5% (inactive) | 45.4% (inactive) | 42.7% (inactive)
CSC1=Nc2c(c(C)c(-c3ccccc3)n2CCCN2CCCCC2)C2=NC(=O)C[C@H](C)N12 |  | 61.5% (inactive) | 13.9% (inactive) | 42.9% (inactive) | 60.7% (inactive) | 2.35% (active) | 26.3% (inactive)
O=C(/C=C/c1cccnc1)/C=C/c1cccnc1 |  | -68.6% (active) | -39.4% (active) | -92.7% (active) | -70.6% (active) | -85.1% (active) | -28.9% (active)
CC1=CSC2=NCCN12 |  | 102% (inactive) | 96.6% (inactive) | 111% (inactive) | 108% (inactive) | 109% (inactive) | 111% (inactive)
Cc1ccc2c(c1)O/C(=C\c1ccc([N+](=O)[O-])o1)C2=O |  | -56.5% (active) | 9.48% (active) | -47.7% (active) | 64.3% (inactive) | 86% (inactive) | -8.75% (active)
Nc1nc(Cl)c2[nH]cnc2n1 |  | 105% (inactive) | 108% (inactive) | 104% (inactive) | -51.2% (active) | 109% (inactive) | 102% (inactive)
CCN1C[C@@H](C)n2c(c(O)c3c(=O)n(Cc4ccc(F)c(Cl)c4)nc(C(=O)NC)c32)C1=O |  | 21.1% (inactive) | 53.6% (inactive) | 16.3% (inactive) | 14.7% (inactive) | 21% (inactive) | 27.4% (inactive)
NC(=O)c1ccccc1NC(=O)c1ccccc1Cl |  | 108% (inactive) | 115% (inactive) | 103% (inactive) | 116% (inactive) | 105% (inactive) | 105% (inactive)
